Reference: PubChem BioAssay (NCATS)
Records with an inconclusive call do not appear. Where a call stands in place of a potency, no number is given. Calls of active or inactive are those of the source. Unless noted, calls come from the whole dose curve; as a rule, active = well fitted curve in the direction sought with a large enough effect; inconclusive = small, poorly fitted or top-dose-only effect, or another doubt; inactive = no such curve, though single readings can be large; an effect the other way counts as inactive or inconclusive.

Experiments:
[1] = S16 Schwann cell viability assay (CellTiter-Glo assay) (AID 624031);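 note: native untransfected S16 rat Schwann cells; cellular ATP luminescence as a viability measure; nearly all actives have a fitted effect of over 70% in size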
Procedure, shortened: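 Following overnight culture in 10% FBS DMEM, parental S16 rat Schwann cells are dosed for 24 h at 37 °C. Viability is read as CellTiter-Glo luminescence and expressed as % activity relative to DMSO (0%) and no-cell wells.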

[2] = S16 Schwann cell PMP22 intronic element beta-lactamase assay (AID 624044; calls by dose curve; note: nearly all actives have a fitted effect of over 15% in size)
Procedure, shortened: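 Rat S16 Schwann cells with beta-Lac driven by a PMP22 intronic element, compound-treated 24 h at 37 °C. LiveBLAzer FRET B/G read: 460 nm normalized to potassium clavulanate vs DMSO; 535 nm FRET as viability; concentration-effect curves classified.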

[3] = S16 Schwann cell PMP22 intronic element firefly luciferase assay (AID 624032); note: nearly all actives have a fitted effect of over 30% in size; note: potency is the fitted concentration of half-maximal effect
Procedure, shortened: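 Rat S16 Schwann cells stably carrying a PMP22 intronic element-driven Fluc reporter were seeded overnight, then exposed to compounds for 24 h at 37 °C. Luminescence was normalized to PTC124 (positive control) and DMSO (0% activity).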

[4] = target: Glutaminase kidney isoform, mitochondrial (Homo sapiens) (UniProt O94925); assay: qHTS for Inhibitors of Glutaminase (GLS): LOPAC Validation (AID 624146);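 note: glutamate product detected by oxidase and peroxidase coupled Amplex red fluorescence gain; nearly all actives have a fitted effect of over 60% in size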
Procedure, shortened: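 Human kidney-isoform GLS in 45 mM KH2PO4 pH 8.2, 0.02% Tween-20, with compound, started with 1mM L-Glutamine (added stock). Glutamate oxidase/HRP/Amplex red coupled fluorescence read at start and after 30 min at RT.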

[5] = qHTS of Trypanosoma Brucei Inhibitors: LOPAC Validation (AID 624147)
Procedure, shortened: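 Glycolytic pyruvate kinase of T. brucei was incubated with substrate, test compound and 130 uM ADP for 45 minutes at room temperature. Luminescent Kinase-Glo Plus signal was measured after 10 minutes.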

[6] = target: Glucagon-like peptide 1 receptor (Homo sapiens) (UniProt P43220); assay: qHTS of GLP-1 Receptor Agonists: LOPAC Validation (AID 624148);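 note: higher luminescence signal means agonism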
Procedure, shortened: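 HEK293 cells stably co-expressing a cAMP-responsive luciferase reporter and a hypersensitive GLP-1R were plated 12 h at 37 °C and exposed to compounds for 4-6 hr at 37 °C, 5% CO2. Luminescence was read 12 min after adding detection reagent.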

[7] = qHTS of Nrf2 Activators: LOPAC Validation (AID 624149)
Procedure, shortened: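 AREc32_Fluc cells, 1000/well in OPTI-MEM with 5% FBS, grown overnight, then exposed to compounds for 24 hr at 37 deg C, 5% CO2. ARE-driven firefly luciferase read by Steady-Glo luminescence after 30 min at RT.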

[8] = HTS Assay for Allosteric Antagonists of the Human D2 Dopamine Receptor: Hit Validation in HTRF (AID 624455);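 note: stable D1 dopamine receptor cell line scored for blocking the D1 response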
Procedure, shortened: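 Hit validation in cells stably expressing the D1 dopamine receptor, run in HTRF format. Compounds were tested for their ability to inhibit the D1-mediated response.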

[9] = Cytotoxicity counterscreen for NFkB agonists and antagonists (AID 624476);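 note: cells exposed to compound for 48 hours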; note: potency is the fitted concentration of half-maximal effect
[10] = qHTS Assay for Identification of Small Molecule Antagonists for NFkB Signaling Pathway. (AID 624479; calls by dose curve;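 note: pathway stimulated with TNF alpha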; note: potency is the fitted concentration of half-maximal effect)
[11] = Cell Proliferation Assay against the TMD8 Cell Line (AID 651645); details: TMD8 DLBCL cell line proliferation/viability; at 46.1 µM (top of the series);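 note: cells exposed to compound for 48 h before reading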
Procedure, shortened: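 Viability by CellTiter-Glo after 48 h compound exposure of 500 log-phase TMD8 cells per well (RPMI, 5% FBS). Percent activity scaled between DMSO (100%) and 9.2 uM final bortezomib (0%).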

[12] = Cell Proliferation Assay against the HBL1 Cell Line (AID 651646); details: HBL1 DLBCL cells; at 46.1 µM (top of the series);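 note: cells exposed to compound for 48 h before reading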
Procedure, shortened: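 500 log-phase HBL1 cells per well in phenol red-free RPMI with 5% FBS were treated with compounds for 48 h at 37 °C, 5% CO2. Viability was read by CellTiter-Glo luminescence, normalized to DMSO (100%) and 9.2 uM bortezomib final (0%).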

[13] = Cell Proliferation Assay against the TMD8 Cell Line (Caspase readout at 16 hrs) (AID 651712); note: potency is the fitted concentration of half-maximal effect
Procedure, shortened: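 TMD8 cells (500/well) in phenol-red-free RPMI with glutamine, 5% FBS, were exposed to compounds for 16 h at 37 °C. Caspase 3/7 activation was read by Caspase-Glo luminescence; percent activity normalised to DMSO (0%) and 9.2 uM bortezomib final (100%).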

[14] = qHTS Assay for Identification of Small Molecule Agonists for NFkB Signaling Pathway. (AID 624478)
Procedure, shortened: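 NFkB-bla ME-180 cells carry a beta-lactamase reporter. They received compound plus TNF alpha at 10 pM final (its EC50) for 5 h at 37 C. Reporter activity was read as 460/530 nm emission ratio after 2 h LiveBLAzer substrate loading.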

[15] = Cell Proliferation Assay against the TMD8 Cell Line (Caspase readout at 8 hrs) (AID 651713); note: potency is the fitted concentration of half-maximal effect
Procedure, shortened: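 TMD8 cells in RPMI plus 5% FBS were treated with compound for 8 h at 37C. Caspase 3/7 activation was read by Caspase-Glo luminescence. Percent activity was scaled from DMSO (0%) to 9.2 uM bortezomib final (100%).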

Chain of Glucagon-like peptide 1 receptor (Homo sapiens) (P43220 whole entry, looked up): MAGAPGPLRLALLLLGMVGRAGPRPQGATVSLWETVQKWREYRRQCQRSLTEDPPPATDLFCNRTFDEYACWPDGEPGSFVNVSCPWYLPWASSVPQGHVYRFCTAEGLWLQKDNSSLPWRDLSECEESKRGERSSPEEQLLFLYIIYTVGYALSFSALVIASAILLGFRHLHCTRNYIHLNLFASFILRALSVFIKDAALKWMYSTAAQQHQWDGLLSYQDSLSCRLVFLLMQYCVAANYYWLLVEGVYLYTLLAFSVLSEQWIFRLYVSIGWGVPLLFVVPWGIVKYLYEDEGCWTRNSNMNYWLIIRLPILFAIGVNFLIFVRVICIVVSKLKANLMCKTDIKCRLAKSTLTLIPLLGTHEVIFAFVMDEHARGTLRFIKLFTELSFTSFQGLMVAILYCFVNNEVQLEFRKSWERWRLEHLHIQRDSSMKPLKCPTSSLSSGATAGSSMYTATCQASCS
Chain of Glutaminase kidney isoform, mitochondrial (Homo sapiens) (O94925 whole entry, looked up, canonical isoform): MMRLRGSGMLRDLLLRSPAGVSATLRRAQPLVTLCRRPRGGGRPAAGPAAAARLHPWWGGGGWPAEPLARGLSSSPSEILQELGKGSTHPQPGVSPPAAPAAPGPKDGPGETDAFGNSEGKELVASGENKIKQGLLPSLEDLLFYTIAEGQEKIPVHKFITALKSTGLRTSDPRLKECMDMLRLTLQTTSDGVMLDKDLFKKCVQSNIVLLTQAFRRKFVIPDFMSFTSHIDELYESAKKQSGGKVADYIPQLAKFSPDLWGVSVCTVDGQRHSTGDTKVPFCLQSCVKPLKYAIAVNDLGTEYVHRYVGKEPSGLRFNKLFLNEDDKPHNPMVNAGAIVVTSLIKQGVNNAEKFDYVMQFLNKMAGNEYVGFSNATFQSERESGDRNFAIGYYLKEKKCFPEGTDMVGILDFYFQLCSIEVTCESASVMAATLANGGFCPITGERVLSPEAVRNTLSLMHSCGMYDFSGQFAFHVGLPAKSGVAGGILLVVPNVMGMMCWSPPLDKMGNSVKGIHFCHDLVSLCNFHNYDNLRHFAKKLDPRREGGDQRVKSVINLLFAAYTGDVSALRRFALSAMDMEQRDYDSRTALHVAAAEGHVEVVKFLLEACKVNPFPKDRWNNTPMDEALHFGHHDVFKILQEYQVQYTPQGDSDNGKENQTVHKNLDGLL

CN1CC(=O)N2C(Cc3c([nH]c4ccccc34)[C@H]2c2ccc3c(c2)OCO3)C1=O (some centres not stated)
outcome [1]: inactive
Potency [2]: inactive

N#CC(c1ccc(Cl)cc1)c1c(Cl)cc(-n2ncc(=O)[nH]c2=O)cc1Cl (configuration not stated)
outcome [1]: inactive
Potency [3]: inactive
Potency [2]: inactive

C=CCc1cccc(C=NNC(=O)CN2CCN(Cc3ccccc3)CC2)c1O
outcome [4]: inactive
outcome [5]: inactive
outcome [6]: inactive
outcome [7]: inactive
outcome [8]: inactive

CC(C)CN(C[C@@H](O)[C@H](Cc1ccccc1)NC(=O)O[C@H]1CO[C@H]2OCC[C@H]21)S(=O)(=O)c1ccc(N)cc1
outcome [1]: inactive
Potency [3]: inactive

COc1ccnc(CS(=O)c2nc3ccc(OC(F)F)cc3[nH]2)c1OC (configuration not stated)
outcome [1]: inactive
Potency [3]: inactive
Potency [2]: inactive

COc1cccc(OC)c1-c1cc(C(=O)NC2(C(=O)O)C3CC4CC(C3)CC2C4)nn1-c1ccnc2cc(Cl)ccc12 (configuration not stated)
Potency [9]: 14.8 µM (active)
Potency [10]: 16.8 µM (active)
viability (% of control) [11]: 69%
viability, percent of control [12]: 3.08%
Potency [13]: 23.5 µM (active)

CC(C)n1c(C=C[C@H](O)C[C@H](O)CC(=O)O)c(-c2ccc(F)cc2)c2ccccc21
Potency [9]: inactive
outcome [14]: inactive
Potency [10]: inactive
Potency [13]: inactive
Potency [15]: inactive

O=C1C(CCC(O)c2ccc(F)cc2)C(c2ccc(O)cc2)N1c1ccc(F)cc1 (configuration not stated)
outcome [1]: inactive
Potency [2]: inactive
Potency [9]: inactive
Potency [10]: inactive
viability (% of control) [11]: 87.2%
viability, percent of control [12]: 68%
Potency [15]: inactive

CS(=O)(=O)c1ccc(C2=C(c3ccccc3)C(=O)OC2)cc1
outcome [1]: inactive
Potency [3]: inactive
Potency [2]: inactive

COc1ccc2c(c1)CC[C@H]1[C@@H]2CC[C@]2(C)[C@@H](NCCCCCCN3C(=O)C=CC3=O)CC[C@H]12
Potency [9]: inactive
Potency [10]: inactive
viability (% of control) [11]: 15.9%
viability, percent of control [12]: 33.1%

CN1CCN2c3ncccc3Cc3ccccc3C2C1 (configuration not stated)
outcome [1]: inactive
Potency [3]: inactive
Potency [2]: inactive

Nc1ccc(-c2ccc3ncc4ccc(=O)n(-c5cccc(C(F)(F)F)c5)c4c3c2)cn1
Potency [9]: 0.833 µM (active)
Potency [10]: 4.73 µM (active)
viability (% of control) [11]: 9.02%
viability, percent of control [12]: 8.06%
Potency [13]: 0.118 µM (active)

CC(C)Oc1cc(Nc2nc(N[C@@H](C)c3ccc(F)cn3)ncc2Cl)[nH]n1
Potency [9]: 2.96 µM (active)
Potency [10]: 14.9 µM (active)
viability (% of control) [11]: 0.843%
viability, percent of control [12]: 13.4%
Potency [13]: inactive

Clc1ccc(COC(Cn2ccnc2)c2ccc(Cl)cc2Cl)c(Cl)c1 (configuration not stated)
outcome [1]: inactive
Potency [3]: 8.7 µM (active)
Potency [2]: inactive

N#Cc1c(N(CC(=O)O)CC(=O)O)sc(C(=O)O)c1CC(=O)O
outcome [1]: inactive
Potency [3]: inactive
Potency [2]: inactive

COc1cc2nccc(Oc3ccc(NC(=O)Nc4cc(C)on4)c(Cl)c3)c2cc1OC
Potency [9]: inactive
outcome [14]: inactive
Potency [10]: 16.8 µM (active)
viability (% of control) [11]: 6.06%
viability, percent of control [12]: 26.7%

O=C(O)c1nc(=O)[nH]c(=O)[nH]1
outcome [1]: inactive
Potency [3]: 16.1 µM (active)
Potency [2]: inactive

CCNC(=O)c1noc(-c2cc(C(C)C)c(O)cc2O)c1-c1ccc(CN2CCOCC2)cc1
Potency [9]: inactive
Potency [10]: 0.0009 µM (active)
viability (% of control) [11]: 7.59%
viability, percent of control [12]: 47.2%

Cn1cc(-c2ccc3nnc(Sc4ccc5ncccc5c4)n3n2)cn1
Potency [9]: inactive
Potency [10]: inactive
viability (% of control) [11]: 74.4%
viability, percent of control [12]: 119%
Potency [13]: inactive
Potency [15]: inactive

C[C@H]1O[C@@H](n2cc(F)c(=O)[nH]c2=O)[C@H](O)[C@H]1O
outcome [4]: inactive
outcome [5]: inactive
outcome [6]: inactive
outcome [7]: inactive
outcome [8]: inactive

Cc1csc(-c2nnc(Nc3ccc(Oc4ncccc4-c4ccnc(N)n4)cc3)c3ccccc23)c1
Potency [9]: inactive
Potency [10]: 1.06 µM (active)
viability (% of control) [11]: 4.09%
viability, percent of control [12]: 63.2%
Potency [13]: 23.5 µM (active)

CNC(=O)c1cc(Oc2ccc(NC(=O)Nc3ccc(Cl)c(C(F)(F)F)c3)c(F)c2)ccn1
Potency [9]: 5.26 µM (active)
outcome [14]: inactive
Potency [10]: 5.95 µM (active)
viability (% of control) [11]: 3.02%
viability, percent of control [12]: 4.87%
Potency [13]: inactive
Potency [15]: inactive

COc1cc2c(cc1OC)CC(=O)N(CCCN(C)C[C@H]1Cc3cc(OC)c(OC)cc31)CC2
outcome [1]: inactive
Potency [3]: inactive
Potency [9]: inactive
Potency [10]: inactive
viability (% of control) [11]: 108%
viability, percent of control [12]: 122%
Potency [13]: inactive
Potency [15]: inactive

C=C1c2cccc(O)c2C(O)=C2C(=O)[C@@]3(O)C(O)=C(C(N)=O)C(=O)[C@@H](N(C)C)[C@@H]3[C@@H](O)[C@H]12
Potency [3]: inactive
Potency [2]: inactive

Cc1ccc(NC(=O)c2ccc(CN3CCN(C)CC3)cc2)cc1Nc1nc(-c2cccnc2)cs1
Potency [9]: inactive
Potency [10]: 16.8 µM (active)
viability (% of control) [11]: 8.7%
viability, percent of control [12]: 11%
Potency [13]: inactive
Potency [15]: 23.5 µM (active)

NCC1CCC(C(=O)O)CC1 (configuration not stated)
outcome [1]: inactive
Potency [3]: inactive
Potency [2]: inactive
